{"source": "PubChem BioAssay AID430", "about": "(Sanford-Burnham Center for Chemical Genomics, 2006)", "note": "Screen size: about 63,000 compounds; about 1,100 (1.7%) were called active. Cut-off read from the data, not from the text of the source: active = cytotoxicity above about 50%; inactive = the rest. The list comes from a sample in which actives are over-represented; it also holds similar structures and randomly drawn compounds. Results with a measured potency or affinity are listed apart.", "data": [{"experiment": "HPDE-C7 pancreatic duct cell viability loss – fluorescence, HTS (AID 430);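 note: cells exposed to compound for 48 hours before viability readout; 0% = vehicle and 100% = reference cytotoxic drug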", "details": "HPDE-C7 pancreatic duct cells viability, at 10 µM, hits give high values", "values": [{"smiles": "COCCOC(=O)C1=C(C)NC(=O)NC1c1ccc(OC(=O)c2ccco2)c(OC)c1", "note": "(stereo unspecified)", "cytotoxicity": "-1.8% (inactive)"}, {"smiles": "CC(=O)c1ncnn1CC(=O)c1ccc(Cl)cc1Cl", "cytotoxicity": "13.6% (inactive)"}, {"smiles": "O=C1c2oc3ccc(Br)cc3c(=O)c2C(c2cccnc2)N1Cc1ccco1", "note": "(stereo unspecified)", "cytotoxicity": "-14.2% (inactive)"}, {"smiles": "COc1ccc(C(=O)N2CCN(C(=O)c3cc(OC)c(OC)c(OC)c3)CC2)cc1", "cytotoxicity": "5.9% (inactive)"}, {"smiles": "CC(C)N1C(=O)CCC1C(=O)N1CCN(c2ccccn2)CC1", "note": "(stereo unspecified)", "cytotoxicity": "9.8% (inactive)"}, {"smiles": "CCOc1cc(S(=O)(=O)n2c(C)nc3ccccc32)ccc1F", "cytotoxicity": "2.2% (inactive)"}, {"smiles": "Cc1nc(N2CCC(C)CC2)c2c(C)c(C(=O)O)sc2n1", "cytotoxicity": "-38.1% (inactive)"}, {"smiles": "O=C(NCC(=O)N(c1ccc(F)cc1)C(C(=O)NCC1CCCO1)c1ccccc1)c1ccco1", "note": "(stereo unspecified)", "cytotoxicity": "-7.1% (inactive)"}, {"smiles": "Cc1nc(NCCNC(=O)c2ccco2)c2c(C)c(C)sc2n1", "cytotoxicity": "-13.6% (inactive)"}, {"smiles": "CCOC(=O)CC(=O)CSc1nc(N)c(C#N)c(-c2ccc(F)cc2)c1C#N", "cytotoxicity": "5.6% (inactive)"}, {"smiles": "COC(=O)c1ccc(NC(=O)C2CCCN2S(=O)(=O)c2ccc(F)cc2)cc1", "note": "(stereo unspecified)", "cytotoxicity": "2.5% (inactive)"}, {"smiles": "CCOc1cccc(-c2nnc3n2N=C(c2cc(OC)ccc2OC)CS3)c1", "cytotoxicity": "28.5% (inactive)"}, {"smiles": "Cc1ccc2c(COn3nnc4ccc(S(=O)(=O)N(C)C)cc43)cc(=O)oc2c1C", "cytotoxicity": "-2.2% (inactive)"}, {"smiles": "O=C(Nc1cnn(Cc2ccc(F)cc2)c1)c1cc2nc(-c3ccco3)cc(C(F)(F)F)n2n1", "cytotoxicity": "38.9% (inactive)"}, {"smiles": "Cc1ccc(N(CC(=O)NC2CCCCCC2)S(=O)(=O)c2c(C)nn(C)c2C)cc1", "cytotoxicity": "3.4% (inactive)"}, {"smiles": "Cn1nnc(NC(=O)c2ccccc2F)n1", "cytotoxicity": "-4.8% (inactive)"}, {"smiles": "Cc1c(C(=O)OCC(C)C)[nH]c2c1C(=O)CC(c1ccco1)C2", "note": "(stereo unspecified)", "cytotoxicity": "63.7% (active)"}, {"smiles": "Cc1ccc(C(=O)Nc2ncc(Cc3ccccc3)s2)o1", "cytotoxicity": "31.4% (inactive)"}, {"smiles": "N#C/C(C(=O)Oc1ccccc1)=C1\\C=CC=CN1", "cytotoxicity": "1.2% (inactive)"}, {"smiles": "Cc1ccc2[nH]c3c(c2c1)CN(C(=O)CN1CCN(c2ccccc2)CC1)CC3", "cytotoxicity": "26.1% (inactive)"}, {"smiles": "CC(C)(O)c1cc(=O)sc2nc3ccccc3n12", "cytotoxicity": "-13.4% (inactive)"}, {"smiles": "COc1ccccc1NC(=O)CN(c1ccc(C)cc1)S(=O)(=O)c1c(C)n[nH]c1C", "cytotoxicity": "4.4% (inactive)"}, {"smiles": "CCOc1ccc(CCNC(=O)C2CCN(c3nn4c(=O)cc(C)nc4s3)CC2)cc1OCC", "cytotoxicity": "-6.6% (inactive)"}, {"smiles": "C=C(C)COc1ccc(-c2nc(N)ncc2Oc2ccc(OC)cc2)c(O)c1", "cytotoxicity": "-10.3% (inactive)"}, {"smiles": "C/C=C/COc1nc2c(c(=O)n(C)c(=O)n2C)n1C", "cytotoxicity": "-4% (inactive)"}, {"smiles": "CCc1ccc(C(=O)N2CCN(c3ccc(F)cc3)CC2)s1", "cytotoxicity": "-18.1% (inactive)"}, {"smiles": "CCOc1ccc(-n2nnnc2SCC(=O)c2ccccc2)cc1", "cytotoxicity": "59.8% (active)"}, {"smiles": "Cc1ccc2cc3c(N)c(C(=O)N4CCOCC4)sc3nc2c1", "cytotoxicity": "-0.1% (inactive)"}, {"smiles": "CC(=O)c1cccc(NC(=O)Cc2cccs2)c1", "cytotoxicity": "-5.3% (inactive)"}, {"smiles": "O=C(Cn1cccc1)Nc1ccc(OC(F)(F)F)cc1", "cytotoxicity": "-1.8% (inactive)"}, {"smiles": "COc1ccc2c(C)nc(Nc3nc(C)cc(=O)[nH]3)nc2c1", "cytotoxicity": "80.7% (active)"}, {"smiles": "c1ccc2c(SCc3cn4cccnc4n3)ncnc2c1", "cytotoxicity": "13.3% (inactive)"}, {"smiles": "CCN(CC)c1ccc2c(C)c(CN3CCOCC3)c(=O)oc2c1", "cytotoxicity": "24.1% (inactive)"}, {"smiles": "COc1ccccc1-c1cc(C(=O)Nc2ccc(F)cc2F)no1", "cytotoxicity": "-11.9% (inactive)"}, {"smiles": "CCN(CC)c1ccc(C(=O)Nc2cccc(F)c2)cc1", "cytotoxicity": "34% (inactive)"}, {"smiles": "Cc1nnc2n1N=CC=C(c1ccccc1)S2", "cytotoxicity": "57.5% (active)"}, {"smiles": "Cc1cc2ccccc2n1CCNC(=O)c1ccc(S(=O)(=O)N2CCOCC2)cc1", "cytotoxicity": "-3.1% (inactive)"}, {"smiles": "CCOc1cccc(-n2nnnc2-c2ccc(OC)cc2)c1", "cytotoxicity": "56.8% (active)"}, {"smiles": "CCN1CCN(c2ncc(C(=O)Nc3cc(Cl)c(OC)cc3OC)c3ccccc23)CC1", "cytotoxicity": "16% (inactive)"}, {"smiles": "COc1ccc(-n2ncc3c(N4CCN(c5cc(C)ccc5C)CC4)ncnc32)cc1", "cytotoxicity": "1.5% (inactive)"}, {"smiles": "O=C(CN1CCN(c2ccccc2)CC1)Nc1nnc(-c2ccccc2)s1", "cytotoxicity": "7.8% (inactive)"}, {"smiles": "Fc1cccc(CSc2ncnc3c2oc2ccccc23)c1", "cytotoxicity": "12.4% (inactive)"}, {"smiles": "c1ccc(-c2nc(-n3ccnc3)nc(-n3ccnc3)n2)cc1", "cytotoxicity": "20.1% (inactive)"}, {"smiles": "CCCCCCCC(=O)OCC(=O)[C@@]1(O)CC[C@H]2[C@@H]3CCC4=CC(=O)CC[C@]4(C)[C@H]3[C@@H](O)C[C@@]21C", "cytotoxicity": "-1.9% (inactive)"}, {"smiles": "COCCN1Cc2cccc(C(=O)NCc3ccc4c(c3)OCO4)c2C1=O", "cytotoxicity": "-2.7% (inactive)"}, {"smiles": "Cc1ccc(N2C(=O)C(Cl)=C(Nc3c(C)n(C)n(-c4ccccc4)c3=O)C2=O)cc1", "cytotoxicity": "-0.2% (inactive)"}, {"smiles": "COc1ccc(-c2nc(SCC(=O)NCc3ccco3)c(-c3ccccc3)[nH]2)cc1OC", "cytotoxicity": "-5.2% (inactive)"}, {"smiles": "Cc1ccc(CCNC(=O)NC(C)(C)C)cc1", "cytotoxicity": "-6.5% (inactive)"}, {"smiles": "Cc1cc(-n2c(SCCC#N)nnc2-c2cccnc2)ccc1Cl", "cytotoxicity": "-25% (inactive)"}, {"smiles": "CCOC(=O)c1c(NC(=O)c2cccs2)sc(C)c1CC", "cytotoxicity": "-2.4% (inactive)"}, {"smiles": "O=c1oc2cc(O)ccc2c2oc3cc(O)ccc3c12", "cytotoxicity": "9.7% (inactive)"}, {"smiles": "CCCOc1ccc(NC2=CC(=O)CC(C)(C)C2)cc1", "cytotoxicity": "-2.4% (inactive)"}, {"smiles": "CCOC(=O)Nc1cccc(Nc2ccccc2)c1", "cytotoxicity": "4.6% (inactive)"}, {"smiles": "CCCc1cc(C(=O)Nc2sc(C(C)=O)c(C)c2C(=O)OCC)no1", "cytotoxicity": "-5.5% (inactive)"}, {"smiles": "COc1ccc(C2=Nn3c(nnc3-c3ccccn3)SC2)cc1OC", "cytotoxicity": "-0.7% (inactive)"}, {"smiles": "Cc1cc(C)c2c3c(c(-c4ccccc4)n2n1)c(=O)n(C)c(=O)n3C", "cytotoxicity": "-6.5% (inactive)"}, {"smiles": "Cc1cccc(OCC(O)Cn2c(-n3nc(C)cc3C)nc3c2c(=O)[nH]c(=O)n3C)c1", "note": "(stereo unspecified)", "cytotoxicity": "-2.9% (inactive)"}, {"smiles": "CC(NC(=O)c1cc2c(=O)n(C)c3ccccc3c2n1C)c1ccc2c(c1)OCCO2", "note": "(stereo unspecified)", "cytotoxicity": "38.8% (inactive)"}, {"smiles": "CCc1c(O)nc(SCC(=O)Nc2ccc(OC)cc2)n(C2CCCCC2)c1=O", "cytotoxicity": "-8.3% (inactive)"}, {"smiles": "COc1ccccc1S(=O)Cc1ccc(C(=O)NC2CCCC2)o1", "note": "(stereo unspecified)", "cytotoxicity": "-13.2% (inactive)"}, {"smiles": "c1ccc2[nH]c(CN3CCN(c4ncnc5c4oc4ccccc45)CC3)nc2c1", "cytotoxicity": "-2.8% (inactive)"}, {"smiles": "COc1ccc(Cl)cc1N(CC(=O)N1CCN(Cc2ccccc2)CC1)S(C)(=O)=O", "cytotoxicity": "-0.8% (inactive)"}, {"smiles": "Cc1ccc(NC(=O)Cn2c(=O)n(Cc3ccco3)c(=N)c3c4c(sc32)COC(C)(C)C4)cc1", "cytotoxicity": "24.6% (inactive)"}, {"smiles": "COc1ccc(N(CC(=O)Nc2cc(Cl)ccc2OC)S(=O)(=O)c2c(C)noc2C)cc1", "cytotoxicity": "73.4% (active)"}, {"smiles": "CC(C)(C#CCN1CCCC1)OCCC#N", "cytotoxicity": "-16.7% (inactive)"}, {"smiles": "CC1CN(c2nc3ccccc3nc2C(C#N)C(=O)NC2CCCCC2)CC(C)O1", "note": "(stereo unspecified)", "cytotoxicity": "-15.5% (inactive)"}, {"smiles": "Cc1ccc(C)c(N2CCN(C(=O)c3ccc(CS(=O)(=O)c4ccccc4C)o3)CC2)c1", "cytotoxicity": "55.6% (active)"}, {"smiles": "O=C(Cn1nnc(-c2ccccc2NC(=O)c2cccs2)n1)Nc1ccccc1", "cytotoxicity": "-6.9% (inactive)"}, {"smiles": "Cc1nc2c3c(-c4ccccc4)c(-c4ccccc4)oc3ncn2n1", "cytotoxicity": "-9.4% (inactive)"}, {"smiles": "Cc1c(/C=N/n2cnnc2)c2ccccc2n1CCOc1ccccc1", "cytotoxicity": "67.6% (active)"}, {"smiles": "Cc1ccccc1-c1nc(CS(=O)CC(=O)NCCCN(C)c2ccccc2)c(C)o1", "note": "(stereo unspecified)", "cytotoxicity": "10.9% (inactive)"}, {"smiles": "Cc1c(C(=O)NCc2cccnc2)oc2ccc(S(=O)(=O)N3CC(C)CC(C)C3)cc12", "note": "(stereo unspecified)", "cytotoxicity": "43% (inactive)"}, {"smiles": "O=C(NCCCNC(=O)c1ccccn1)c1ccccn1", "cytotoxicity": "15.3% (inactive)"}, {"smiles": "CCC1CCCCN1S(=O)(=O)c1ccc(C(=O)Nc2nnc(-c3ccccc3Cl)o2)cc1", "note": "(stereo unspecified)", "cytotoxicity": "67.6% (active)"}, {"smiles": "O=C(Nc1cccnc1)c1cc(-c2cccs2)on1", "cytotoxicity": "14.1% (inactive)"}, {"smiles": "CC(=O)C1=C(C)NC(SCC(=O)c2ccc(Cl)cc2)=C(C#N)C1c1ccco1", "note": "(stereo unspecified)", "cytotoxicity": "57.9% (active)"}, {"smiles": "Cc1cc(NS(=O)(=O)c2ccc(NC(=O)c3ccoc3C)cc2)nc(C)n1", "cytotoxicity": "2.9% (inactive)"}, {"smiles": "CC[C@]1(O)CC2CN(CCc3c([nH]c4ccccc34)[C@@](C(=O)OC)(c3cc4c(cc3OC)N(C=O)[C@H]3[C@@](O)(C(=O)OC)[C@H](OC(C)=O)[C@]5(CC)C=CCN6CC[C@]43[C@@H]65)C2)C1", "note": "(stereo partly specified)", "cytotoxicity": "66.3% (active)"}, {"smiles": "c1ccc(Cn2nnnc2CN2CCN(Cc3ccc4c(c3)OCO4)CC2)cc1", "cytotoxicity": "-5.8% (inactive)"}, {"smiles": "O=S(=O)(c1ccc(Br)cc1)N1CCn2c(nc3ccccc32)C1", "cytotoxicity": "1.5% (inactive)"}, {"smiles": "COc1ccc(/C=N/n2cc(-c3ccccc3)nc2N)cc1", "cytotoxicity": "65.5% (active)"}, {"smiles": "COc1cccc(N2CCN(C(=O)CCn3c(=S)[nH]c4cc5c(cc4c3=O)OCO5)CC2)c1", "cytotoxicity": "-14.3% (inactive)"}, {"smiles": "CCNS(=O)(=O)c1ccc(NC(=O)c2ccccc2OCC)cc1", "cytotoxicity": "10.2% (inactive)"}, {"smiles": "COC(=O)c1ccc(OC(=O)c2ccco2)cc1", "cytotoxicity": "-14.5% (inactive)"}, {"smiles": "CC(C)C(c1nnnn1CC1CCCO1)N1CCN(Cc2ccc3c(c2)OCO3)CC1", "note": "(stereo unspecified)", "cytotoxicity": "-3.2% (inactive)"}, {"smiles": "CCOc1ccc(C2C(C(=O)c3ccco3)=C(O)C(=O)N2Cc2cccnc2)cc1OC", "note": "(stereo unspecified)", "cytotoxicity": "7.1% (inactive)"}, {"smiles": "COc1cc(C2C(C#N)=C(C)NC3=C2C(=O)c2ccccc23)cc(OC)c1OC", "note": "(stereo unspecified)", "cytotoxicity": "76.3% (active)"}, {"smiles": "CC1=C(C(=O)OC2CCCCCC2)C(c2ccc(C)o2)C2=C(CCCC2=O)N1", "note": "(stereo unspecified)", "cytotoxicity": "-13.9% (inactive)"}, {"smiles": "COc1ccc(CNC(=O)c2cc(-c3ccccc3O)n[nH]2)cc1", "cytotoxicity": "-14.7% (inactive)"}, {"smiles": "CCn1[nH]c(=O)c(=Nc2c(C)n(C)n(-c3ccccc3)c2=O)cc1-c1ccc(Cl)cc1", "cytotoxicity": "-9.8% (inactive)"}, {"smiles": "Cc1c(/C=N/n2cnnc2)c2ccccc2n1C", "cytotoxicity": "5.2% (inactive)"}, {"smiles": "N#CCCCSc1nnc(-c2ccc(Cl)cc2)n1-c1ccccc1", "cytotoxicity": "-20.2% (inactive)"}, {"smiles": "CCc1nc(NC2CCCCC2)c(C#N)c2c1COC(C)(C)C2", "cytotoxicity": "63.4% (active)"}, {"smiles": "CCOc1ccc(N(CC(=O)Nc2ccc(C)cc2)S(=O)(=O)c2c(C)noc2C)cc1", "cytotoxicity": "1.8% (inactive)"}, {"smiles": "N#CCCn1c(-c2nonc2NC(=O)c2ccccc2Cl)nc2ccccc21", "cytotoxicity": "41.9% (inactive)"}, {"smiles": "Nc1nc(-c2ccc(Cl)cc2)nn1C(=O)c1cccnc1", "cytotoxicity": "9.3% (inactive)"}, {"smiles": "O=C(Nc1nc2ccccc2n1CCN1CCCCC1)c1ccco1", "cytotoxicity": "-1.1% (inactive)"}, {"smiles": "Cc1nnc(SCCn2c(N3CCN(C)CC3)nc3c2c(=O)[nH]c(=O)n3C)s1", "cytotoxicity": "-9.1% (inactive)"}, {"smiles": "CCOc1ccc(N(CC(=O)NC(C)(C)C)S(=O)(=O)c2c(C)noc2C)cc1", "cytotoxicity": "-7.4% (inactive)"}, {"smiles": "N#Cc1c(NC(=O)CCN2C(=O)c3ccccc3C2=O)oc(-c2ccccc2)c1-c1ccccc1", "cytotoxicity": "18.8% (inactive)"}, {"smiles": "Cc1ccc(OCCSc2nnc(NC(=O)c3ccco3)s2)cc1", "cytotoxicity": "4.3% (inactive)"}]}]}
